Results published in PubChem BioAssay (NCATS).
Records with an inconclusive call do not appear. The source made the active and inactive calls. Calls come from the whole dose curve; as a rule, active = well fitted curve in the direction sought with a large enough effect; inconclusive = small, poorly fitted or top-dose-only effect, or another doubt; inactive = no such curve, though single readings can be large; an effect the other way counts as inactive or inconclusive. Where a SMILES comes first, the peptide text is derived from it.

Legend:
[1] = target: Glutathione peroxidase 1 (Homo sapiens) (UniProt P07203); test: Primary qHTS Assay for Inhibitors of Recombinant Selenoprotein Glutathione Peroxidase 1 (GPX1) (AID 1845191); note: nearly all actives have a fitted effect of over 65% in size; for activity, negative = inhibition: % is set by controls: 0 for no effect and ±100 for the full control effect
Outline: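 GR-coupled readout: NADPH consumption tracked by fluorescence, ex 340/em 450 nm, at t=0 and after 15 min at RT. Final mix 10 nM GPX1, 1 mM GSH, 0.5 mM CHP, 0.5 mM NADPH, 100 nM GR, 0.01% BSA, following 30 min enzyme–compound preincubation.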

[2] = target: Phospholipid hydroperoxide glutathione peroxidase GPX4 (Homo sapiens) (UniProt P36969); test: Primary qHTS Assay for Inhibitors of Recombinant Selenoprotein Glutathione Peroxidase 4 (GPX4) (AID 1845192); note: nearly all actives have a fitted effect of over 65% in size; for activity change, negative = inhibition: series mostly up to about 50 µM; % is set by controls: 0 for no effect and ±100 for the full control effect
Outline: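 Steps: GPX4 plus compound, 30 min RT; add GR/GSH/NADPH master mix; start with cumene hydroperoxide; read 340/450 nm fluorescence at 0 and 15 min. Finals were 200 nM GPX4, 1 mM GSH, 0.5 mM CHP, 0.5 mM NADPH, 100 nM GR.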

[3] = target: Luciferin 4-monooxygenase (Photinus pyralis) (UniProt P08659); test: Primary firefly luciferase (FLuc) qHTS assay for identification of artifact compounds. (AID 1845220); note: nearly all actives have a fitted effect of over 60% in size;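 for activity change, negative = inhibition: series mostly up to about 54 µM; plate controls were DMSO vehicle for no effect and no enzyme for full effect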
Outline: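 Enzymatic FLuc inhibition assay: compounds pre-exposed to luciferin/ATP (10 uM each) for 15 min, then purified P. pyralis enzyme at 10 nM added. Read-out: luminescence at 5 min.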

[4] = Primary fluorescence-based thiol-reactive (MSTI) qHTS assay for identification of artifact compounds. (AID 1845221); note: nearly all actives have a fitted effect of over 65% in size; note: potency is the fitted concentration of half-maximal effect;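 for activity change, negative = thiol reactive: series mostly up to about 54 µM; thiol-reactive compounds lower the probe fluorescence signal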
Outline: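 MSTI probe at 4 uM final in 2% DMSO/PBS pH 7.4; compounds, 1 h at room temperature in dark. Fluorescence Ex/Em 525/598 nm, normalised to Acetyl-MSTI and MSTI, fitted to 4-parameter Hill.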

[5] = test system: Nanoluciferase (engineered Oplophorus gracilirostris luciferase); test: Primary Nanoluciferase (NLuc) qHTS assay for identification of artifact compounds. (AID 1845222);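 note: NLuc secreted into diluted conditioned medium of S16 cells; series mostly up to about 54 µM; 0% = DMSO and -100% = no enzyme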
Outline: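 S16 cell supernatant NLuc, 1:55; cpds qHTS; 15 min RT dark; Nano-Glo substrate 1:100, 5 min; luminescence; Hill fit of % inhibition.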

Phospholipid hydroperoxide glutathione peroxidase GPX4 (Homo sapiens), sequence (P36969 whole entry, looked up): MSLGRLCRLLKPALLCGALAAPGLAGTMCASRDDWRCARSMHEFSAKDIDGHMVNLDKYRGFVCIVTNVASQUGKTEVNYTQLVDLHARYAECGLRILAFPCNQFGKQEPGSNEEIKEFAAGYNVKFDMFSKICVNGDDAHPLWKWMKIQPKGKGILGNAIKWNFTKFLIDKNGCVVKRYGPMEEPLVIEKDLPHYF
Glutathione peroxidase 1 (Homo sapiens), sequence (P07203 whole entry, looked up): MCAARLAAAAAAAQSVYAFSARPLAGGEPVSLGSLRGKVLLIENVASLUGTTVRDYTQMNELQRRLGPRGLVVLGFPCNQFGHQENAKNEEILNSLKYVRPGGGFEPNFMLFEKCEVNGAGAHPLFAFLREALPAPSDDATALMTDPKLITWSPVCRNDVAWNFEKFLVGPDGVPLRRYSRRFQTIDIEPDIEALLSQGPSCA

CC(=O)NC(Cc1ccccc1)C(=O)NC(C(=O)O)C(C)C (stereo not drawn) (Ac-Phe-Val-OH; configuration not given here)
inactive: Potency [1] | Potency [2] | Potency [3] | Potency [4] | Potency [5]

CCc1nn(CCO)c(CC)c1Oc1cc(C#N)cc(C#N)c1
inactive: Potency [1] | Potency [2] | Potency [3] | Potency [4] | Potency [5]

COc1ccc(/C=C/C(=O)N2CCCC2)cc1
inactive: Potency [1] | Potency [2] | Potency [3] | Potency [4] | Potency [5]

C[C@@H]1O[C@@H](O[C@H]2[C@H](O)[C@@H](O[C@@H]3O[C@H](CO)[C@H](O)[C@H](O)[C@H]3O)[C@H](O[C@H]3CC[C@@]4(C)C(CC[C@]5(C)C4CC=C4[C@@H]6CC(C)(C)CC[C@]6(C(=O)O[C@@H]6O[C@H](CO)[C@@H](O)[C@H](O)[C@H]6O)CC[C@]45C)C3(C)C)O[C@@H]2C(=O)O)[C@H](O)[C@H](O)[C@H]1O (stereo not given in full)
inactive: Potency [1] | Potency [2] | outcome [3] inactive [at 11.6 µM] | activity change, negative = thiol reactive [4] 349% [at 11.5 µM] | activity, negative = inhibition [5] 2.46% [at 11.6 µM]

COc1cccc(OC)c1-c1nc(C(=O)N[C@@H](CC(C)C)C(=O)O)cn1-c1ccnc2cc(Cl)ccc12
inactive: Potency [1] | Potency [2] | Potency [3] | Potency [4] | Potency [5]

C[C@@H]1O[C@@H](O[C@H]2[C@H](OC(=O)[C@]34CCC(C)(C)C[C@H]3C3=CCC5[C@@]6(C)C[C@@H](O)[C@@H](O[C@@H]7O[C@H](CO)[C@@H](O)[C@H](O)[C@H]7O)[C@@](C)(CO)C6[C@H](O)C[C@@]5(C)[C@]3(C)CC4)OC[C@H](O)[C@@H]2O)[C@H](O)[C@H](O[C@@H]2OC[C@](O)(CO)[C@H]2O)[C@H]1O[C@@H]1OC[C@@H](O)[C@H](O[C@H]2O[C@H](C)[C@@H](O)[C@H](O)[C@@H]2O)[C@H]1O (stereo not given in full)
inactive: Potency [1] | Potency [2] | activity change, negative = inhibition [3] 1.3% [at 11.6 µM] | activity change, negative = thiol reactive [4] 412% [at 11.5 µM] | activity, negative = inhibition [5] 0% [at 11.6 µM]

CC/C=C\C(O)C(O)C1=C(C)C(=O)C2(O1)C(=O)NC(OC)(C(=O)c1ccccc1)C2O (stereo not given)
active: Potency [4] 4.62 µM
inactive: Potency [1] | Potency [2] | Potency [3] | Potency [5]

CC(=O)N[C@H](Cc1c[nH]c2ccccc12)C(=O)OCc1cc(C(F)(F)F)cc(C(F)(F)F)c1
inactive: Potency [1] | Potency [2] | Potency [3] | Potency [4] | Potency [5]

COc1cccc(CN(C(=O)CC(C)(C)C)C2CC(C(=O)N3CCNCC3)N(Cc3ccc4c(c3)OCO4)C2)c1 (stereo not given)
inactive: Potency [1] | Potency [2] | Potency [3] | Potency [4] | Potency [5]

COc1cccc(OC)c1-c1cc(C(=O)N[C@@H](CC(C)C)C(=O)O)nn1-c1ccnc2cc(Cl)ccc12
inactive: Potency [1] | Potency [2] | Potency [3] | Potency [4] | Potency [5]

CC(=O)O[C@H]1C[C@@]2(C)[C@@H](CC[C@H]3[C@@]4(C)C=CC(=O)[C@@H](C)[C@@H]4[C@H](OC(C)=O)C(=O)[C@@]32C)/C1=C(\CCC=C(C)C)C(=O)O
inactive: Potency [1] | Potency [2] | Potency [3] | Potency [4] | Potency [5]

C=C1C(=O)OC[C@H]2C(C(=O)O)=CC3CC(C)(C)C[C@@]132 (stereo not given in full)
active: Potency [4] 21.2 µM
inactive: Potency [1] | Potency [2] | Potency [3] | Potency [5]

COc1cc(C)c(C(=O)NC2C(C)OC(OC3CCC(C)C4C3C=C(C)C3/C(C)=C\CC/C(C)=C/C5(C)C=C(C(=O)O)C(C)CC56OC(=O)/C(=C(\O)C34C)C6=O)C(O)C2(C)O)c(O)c1 (stereo not given)
inactive: Potency [1] | Potency [2] | outcome [3] inactive [at 11.6 µM] | activity change, negative = thiol reactive [4] 188% [at 11.5 µM] | activity, negative = inhibition [5] 4.93% [at 11.6 µM]

C/C(=C\CCC(C)CCO)C(=O)OC[C@H]1O[C@@H](O[C@@H]2OC=C(C(=O)O)[C@H]3CC[C@](C)(O)[C@@H]23)C(O)[C@@H](O)C1O (stereo not given in full)
active: Potency [4] 2.32 µM
inactive: Potency [1] | Potency [2] | Potency [3] | Potency [5]

COC(=O)C[C@H]1C(C)(C)[C@H](OC(=O)C(C)C)C2CC3=C4CC(=O)O[C@@H](c5ccoc5)[C@]4(C)CCC3[C@@]1(C)C2=O (stereo not given in full)
inactive: Potency [1] | Potency [2] | Potency [3] | Potency [4] | Potency [5]

COCc1c(O)c(C(=O)O)c(C)c2c1OC(=O)c1c(C)cc(O)c(CO)c1O2
inactive: Potency [1] | Potency [2] | Potency [3] | Potency [5]
active: Potency [4] 5.21 µM

C=C1CC[C@@]2(OC1)O[C@H]1CC3[C@@H]4CC=C5C[C@H](O[C@H]6OC[C@@H](O)C(O)[C@@H]6O[C@@H]6O[C@@H](C)[C@H](O)[C@@H](O[C@@H]7O[C@H](CO)[C@@H](O)[C@H](O)[C@H]7O)[C@H]6O)C[C@@H](O)[C@]5(C)C4CC[C@]3(C)[C@H]1[C@@H]2C (stereo not given in full)
inactive: Potency [1] | Potency [2] | activity change, negative = inhibition [3] -10.8% [at 11.6 µM] | activity change, negative = thiol reactive [4] 124% [at 11.5 µM] | activity, negative = inhibition [5] -1.92% [at 11.6 µM]

CC1(C)OC(=O)CC(O)C2(C)C1CC(=O)C1(C)C2C(O)CC2(C)C(c3ccoc3)OC(=O)C3OC321 (stereo not given)
inactive: Potency [1] | Potency [2] | Potency [3] | Potency [4] | Potency [5]

CC1=C(C)C(=O)OC(C(C)C2C(O)CC3C4C5OC5C5(O)CC(OC6OC(CO)C(OC7OC(C)C(O)C(O)C7O)C(O)C6O)CC(O)C5(C)C4CCC32C)C1 (stereo not given)
inactive: Potency [1] | Potency [2] | Potency [3] | Potency [4] | Potency [5]

CC(C)=CC[C@H]1O[C@]2(O)C([C@H]3CCC4[C@@]5(C)CC[C@H](O[C@@H]6O[C@H](CO)[C@H](O)[C@H](O[C@@H]7O[C@H](CO)[C@@H](O)[C@H](O)[C@H]7O)[C@H]6O[C@@H]6O[C@@H](C)[C@H](O)[C@@H](O)[C@H]6O)C(C)(C)C5CC[C@@]4(C)[C@]3(C)[C@H]2O)[C@@]1(C)O (stereo not given in full)
inactive: Potency [1] | Potency [2] | activity change, negative = inhibition [3] 0.583% [at 11.6 µM] | activity change, negative = thiol reactive [4] 12.2% [at 11.5 µM] | activity, negative = inhibition [5] -2.88% [at 11.6 µM]
